{
  "source": "PubChem BioAssay (NCATS)",
  "key": {"[1]": {"assay": "qHTS Assay for Identifying Gametocytocidal Compounds (AID 743244; active = well fitted curve in the direction sought with a large enough effect; an effect the other way counts as inactive or inconclusive;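 also: % is scaled to controls: 0 for no effect and ±100 for the full control effect; actives lower the fluorescent signal which means gametocytes are killed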)", "details": "P. falciparum 3D7 stage III-V gametocytes, alamarBlue, 72 h; max response: stronger effect = lower value", "outline": "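Stage III–V gametocytes of P. falciparum 3D7 were seeded at 20,000 cells/well onto pre-dispensed compounds. After 72 h, 37 °C, 5% CO2, alamarBlue was added for another 24 h.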"}, "[2]": {"assay": "qHTS profiling of the MIPE4 collection as inhibitors of Plasmodium falciparum (3D7) proliferation (AID 743344)", "details": "P. falciparum 3D7 in erythrocytes, SYBR Green DNA fluorescence, 72 h; at 28.5 µM (top of the series) unless noted", "outline": "(§1)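 Erythrocytes infected with P. falciparum (0.3% parasitemia, 2.5% hematocrit) incubated with compounds 72 h at 37 C, 5% CO2. Lysis with saponin/Triton buffer containing SYBR Green I, overnight at room temperature in the dark; DNA fluorescence (485/535 nm) normalised to 0.29 uM artemisinin and DMSO.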"}, "[3]": {"assay": "qHTS profiling of the MIPE4 collection as inhibitors of Plasmodium falciparum (DD2) proliferation (AID 743345)", "details": "P. falciparum Dd2 in erythrocytes, SYBR Green DNA, 72 h; at 28.5 µM (top of the series) unless noted", "outline": "as §1"}, "[4]": {"assay": "qHTS profiling of the MIPE4 collection as inhibitors of Plasmodium falciparum (DD2) proliferation (Rep 2) (AID 743346)", "details": "P. falciparum Dd2 in erythrocytes, SYBR Green DNA, 72 h; at 28.5 µM (top of the series) unless noted", "outline": "as §1"}, "[5]": {"assay": "qHTS profiling of the MIPE4 collection as inhibitors of Plasmodium falciparum (HB3) proliferation (AID 743347)", "details": "P. falciparum HB3 in erythrocytes, SYBR Green DNA, 72 h; at 28.5 µM (top of the series) unless noted", "outline": "as §1"}, "[6]": {"assay": "qHTS profiling for inhibitors of Plasmodium falciparum (3D7) proliferation (AID 743322)", "details": "P. falciparum 3D7 proliferation; at 28.7 µM (top of the series)", "outline": "as §1"}, "[7]": {"assay": "qHTS profiling for inhibitors of Plasmodium falciparum (DD2) proliferation (AID 743323)", "details": "lower = more inhibition; at 28.7 µM (top of the series)", "outline": "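Parasite DNA quantified by SYBR Green fluorescence (ex 485, em 535 nm) after saponin/Triton lysis and overnight dark incubation. Cultures: 0.3% parasitemia, 2.5% hematocrit, 72 h, 37 C; data scaled between DMSO and 0.29 uM artemisinin.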"}, "[8]": {"assay": "qHTS profiling for inhibitors of Plasmodium falciparum (HB3) proliferation (AID 743324; active = well fitted curve in the direction sought with a large enough effect; an effect the other way counts as inactive or inconclusive)", "details": "Plasmodium falciparum HB3 blood-stage proliferation; at 28.7 µM (top of the series)", "outline": "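P. falciparum HB3 grown in erythrocytes (0.3% parasitemia, 2.5% hematocrit final) with compound for 72 h at 37 C, 5% CO2. Parasite DNA detected by SYBR Green after saponin/triton lysis overnight; normalized to 0.29 uM artemisinin and DMSO.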"}},
  "note": "Several values for one entry are separate records, joined by “and”; a condition that tells them apart may be missing. Identical values can stand only once. Results filed as inconclusive are left out. Activity calls are given as the source filed them. Unless noted, no rule for the calls is given here.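 For growth, % of control in this document: plate controls were DMSO vehicle wells for no effect and artemisinin wells for full effect.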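 For remaining proliferation (% of control), lower = more inhibition in this document: 100% = DMSO vehicle wells and 0% = artemisinin-treated control wells.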",
  "data": [
    {"smiles": "CC(C)CC(N(C)C)C1(c2ccc(Cl)cc2)CCC1", "note": "(stereo not drawn)", "values": [
      {"measurement": "max response", "setting": "[1]", "value": "6.63% (inactive)"},
      {"measurement": "parasite growth, % of DMSO control", "setting": "[2]", "value": 90.3, "unit": "%"},
      {"measurement": "parasite growth remaining, % of DMSO control (lower = more inhibition)", "setting": "[3]", "value": 99.9, "unit": "%"},
      {"measurement": "parasite growth, % of control (lower = inhibition)", "setting": "[4]", "value": 137, "unit": "%"},
      {"measurement": "growth, % of control", "setting": "[5]", "value": 105, "unit": "%"}
    ]},
    {"smiles": "COc1ccc2c(c1OC)CN1CCc3cc4c(cc3C1C2)OCO4", "note": "(stereo not drawn)", "values": [
      {"measurement": "max response", "setting": "[1]", "value": "4.63% (inactive)"},
      {"measurement": "parasite growth, % of DMSO control", "setting": "[2]", "value": 12.7, "unit": "%"},
      {"measurement": "parasite growth remaining, % of DMSO control (lower = more inhibition)", "setting": "[3]", "value": 24.6, "unit": "%"},
      {"measurement": "parasite growth, % of control (lower = inhibition)", "setting": "[4]", "value": 10.1, "unit": "%"},
      {"measurement": "growth, % of control", "setting": "[5]", "value": 7.61, "unit": "%"}
    ]},
    {"smiles": "O=c1c(O)c(-c2ccc(O)c(O)c2)oc2cc(O)cc(O)c12", "values": [
      {"measurement": "max response", "setting": "[1]", "value": "43.6% (inactive) and 2.58% (inactive) and 14.8% (inactive)"},
      {"measurement": "parasite growth remaining, % of DMSO control (lower = more inhibition)", "setting": "[3]", "value": 39, "unit": "%"}
    ]},
    {"smiles": "CN1CCN(C(=O)O[C@H]2c3nccnc3C(=O)N2c2ccc(Cl)cn2)CC1", "values": [
      {"measurement": "max response", "setting": "[1]", "value": "-4.73% (inactive)"},
      {"measurement": "parasite growth, % of DMSO control", "setting": "[2]", "value": 95.4, "unit": "%"},
      {"measurement": "parasite growth remaining, % of DMSO control (lower = more inhibition)", "setting": "[3]", "value": 98.2, "unit": "%"},
      {"measurement": "parasite growth, % of control (lower = inhibition)", "setting": "[4]", "value": 86.8, "unit": "%"},
      {"measurement": "growth, % of control", "setting": "[5]", "value": 97.2, "unit": "%"}
    ]},
    {"smiles": "Nc1nc(F)nc2c1ncn2[C@@H]1O[C@H](CO)[C@@H](O)[C@@H]1O", "values": [
      {"measurement": "parasite growth, % of DMSO control", "setting": "[2]", "value": 31, "unit": "%"},
      {"measurement": "growth, % of control", "setting": "[5]", "value": 81.8, "unit": "%"}
    ]},
    {"smiles": "CCC(COC(=O)c1cc(OC)c(OC)c(OC)c1)(c1ccccc1)N(C)C", "note": "(stereo not drawn)", "values": [
      {"measurement": "max response", "setting": "[1]", "value": "10.7% (inactive)"}
    ]},
    {"smiles": "Cc1nc2n(c(=O)c1CCN1CCC(c3noc4cc(F)ccc34)CC1)CCCC2", "values": [
      {"measurement": "parasite growth, % of DMSO control", "setting": "[2]", "value": 38.3, "unit": "%"},
      {"measurement": "parasite growth remaining, % of DMSO control (lower = more inhibition)", "setting": "[3]", "value": 70.5, "unit": "%"},
      {"measurement": "parasite growth, % of control (lower = inhibition)", "setting": "[4]", "value": 48.7, "unit": "%"},
      {"measurement": "growth, % of control", "setting": "[5]", "value": 60.5, "unit": "%"}
    ]},
    {"smiles": "CS(=O)c1ccc(-c2nc(-c3ccc(F)cc3)c(-c3ccncc3)[nH]2)cc1", "note": "(stereo not drawn)", "values": [
      {"measurement": "remaining parasite growth % (stronger effect = lower value)", "setting": "[6]", "value": 64.7, "unit": "%"},
      {"measurement": "activity, percent of control", "setting": "[7]", "value": 56.4, "unit": "%"},
      {"measurement": "parasite growth, % of control (lower = inhibition)", "setting": "[4]", "value": "30.3% [at 57.5 µM]"}
    ]},
    {"smiles": "CCOC(=O)c1ncn2c1CN(C)C(=O)c1cc(F)ccc1-2", "values": [
      {"measurement": "parasite growth, % of DMSO control", "setting": "[2]", "value": 69.1, "unit": "%"},
      {"measurement": "parasite growth remaining, % of DMSO control (lower = more inhibition)", "setting": "[3]", "value": 84.4, "unit": "%"},
      {"measurement": "parasite growth, % of control (lower = inhibition)", "setting": "[4]", "value": 74.8, "unit": "%"},
      {"measurement": "growth, % of control", "setting": "[5]", "value": 94.6, "unit": "%"}
    ]},
    {"smiles": "Cc1ccc2c(c1)C1CN(C)CCC1N2", "note": "(stereo not drawn)", "values": [
      {"measurement": "max response", "setting": "[1]", "value": "-7.38% (inactive)"}
    ]},
    {"smiles": "CCN(C)C(=O)Oc1cccc([C@H](C)N(C)C)c1", "values": [
      {"measurement": "parasite growth, % of DMSO control", "setting": "[2]", "value": 92, "unit": "%"},
      {"measurement": "parasite growth, % of control (lower = inhibition)", "setting": "[4]", "value": 69.6, "unit": "%"},
      {"measurement": "growth, % of control", "setting": "[5]", "value": 82.1, "unit": "%"}
    ]},
    {"smiles": "Cc1cc2c(s1)Nc1ccccc1N=C2N1CCN(C)CC1", "values": [
      {"measurement": "parasite growth, % of DMSO control", "setting": "[2]", "value": 97.1, "unit": "%"},
      {"measurement": "parasite growth remaining, % of DMSO control (lower = more inhibition)", "setting": "[3]", "value": 94.5, "unit": "%"},
      {"measurement": "parasite growth, % of control (lower = inhibition)", "setting": "[4]", "value": 49.7, "unit": "%"},
      {"measurement": "growth, % of control", "setting": "[5]", "value": 101, "unit": "%"}
    ]},
    {"smiles": "O=P1(NCCCl)OCCCN1CCCl", "note": "(stereo not drawn)", "values": [
      {"measurement": "max response", "setting": "[1]", "value": "4.6% (inactive)"},
      {"measurement": "parasite growth, % of DMSO control", "setting": "[2]", "value": 62.8, "unit": "%"},
      {"measurement": "parasite growth remaining, % of DMSO control (lower = more inhibition)", "setting": "[3]", "value": 97.2, "unit": "%"},
      {"measurement": "parasite growth, % of control (lower = inhibition)", "setting": "[4]", "value": 110, "unit": "%"},
      {"measurement": "growth, % of control", "setting": "[5]", "value": 107, "unit": "%"}
    ]},
    {"smiles": "Oc1cn2c(n1)Nc1ccc(Cl)c(Cl)c1C2", "values": [
      {"measurement": "remaining parasite growth % (stronger effect = lower value)", "setting": "[6]", "value": 107, "unit": "%"},
      {"measurement": "activity, percent of control", "setting": "[7]", "value": 97.1, "unit": "%"},
      {"measurement": "remaining proliferation (% of control), lower = more inhibition", "setting": "[8]", "value": 97.7, "unit": "%"}
    ]},
    {"smiles": "CCn1cc(C(=O)O)c(=O)c2cc(F)c(N3CCNCC3)cc21", "values": [
      {"measurement": "parasite growth, % of DMSO control", "setting": "[2]", "value": 48, "unit": "%"},
      {"measurement": "parasite growth remaining, % of DMSO control (lower = more inhibition)", "setting": "[3]", "value": 60.2, "unit": "%"},
      {"measurement": "parasite growth, % of control (lower = inhibition)", "setting": "[4]", "value": 42.3, "unit": "%"},
      {"measurement": "growth, % of control", "setting": "[5]", "value": 82.1, "unit": "%"}
    ]},
    {"smiles": "COc1cc2c(c(OC)c1OC)-c1ccc(OC)c(=O)cc1[C@@H](NC(C)=O)CC2", "values": [
      {"measurement": "parasite growth, % of DMSO control", "setting": "[2]", "value": 34.7, "unit": "%"},
      {"measurement": "parasite growth remaining, % of DMSO control (lower = more inhibition)", "setting": "[3]", "value": 78.8, "unit": "%"},
      {"measurement": "parasite growth, % of control (lower = inhibition)", "setting": "[4]", "value": 42.5, "unit": "%"},
      {"measurement": "growth, % of control", "setting": "[5]", "value": 35.4, "unit": "%"}
    ]},
    {"smiles": "CC(C)C(=O)Nc1ccc([N+](=O)[O-])c(C(F)(F)F)c1", "values": [
      {"measurement": "parasite growth, % of DMSO control", "setting": "[2]", "value": 93, "unit": "%"},
      {"measurement": "parasite growth remaining, % of DMSO control (lower = more inhibition)", "setting": "[3]", "value": 91, "unit": "%"},
      {"measurement": "parasite growth, % of control (lower = inhibition)", "setting": "[4]", "value": 69.2, "unit": "%"},
      {"measurement": "growth, % of control", "setting": "[5]", "value": 88.5, "unit": "%"}
    ]},
    {"smiles": "O=NN(CCCl)C(=O)NC1CCCCC1", "values": [
      {"measurement": "parasite growth, % of DMSO control", "setting": "[2]", "value": 91.7, "unit": "%"},
      {"measurement": "parasite growth remaining, % of DMSO control (lower = more inhibition)", "setting": "[3]", "value": 101, "unit": "%"},
      {"measurement": "parasite growth, % of control (lower = inhibition)", "setting": "[4]", "value": 72.9, "unit": "%"},
      {"measurement": "growth, % of control", "setting": "[5]", "value": 74.9, "unit": "%"}
    ]}
  ]
}
